Common to all, as to assay: DAPPL (digital affinity profiling via proximity ligation, sequencing); 10 mM Tris-HCl pH 7.5, 50 mM NaCl, 1 mM DTT, 4% glycerol, room temperature, 30 min; GST-TFs on glutathione beads, 16-mer random dsDNA library, 0.1% formaldehyde crosslink after washing; high values mean tight binding
One assay concerns the target T1, FEV (Homo sapiens, UniProt Q99581 1-238).
T1 sequence: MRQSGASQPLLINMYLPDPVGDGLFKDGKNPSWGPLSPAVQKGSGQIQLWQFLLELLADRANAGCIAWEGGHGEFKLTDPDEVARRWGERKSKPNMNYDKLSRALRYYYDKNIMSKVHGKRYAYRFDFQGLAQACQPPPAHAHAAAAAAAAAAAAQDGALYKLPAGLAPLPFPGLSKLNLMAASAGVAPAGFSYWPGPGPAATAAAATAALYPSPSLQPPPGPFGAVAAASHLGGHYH
Conditions: protein: recombinant; tags: N-terminal GST; dsDNA, one strand shown. The method, boiled down:
(§1)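 Human transcription factors were made in yeast as GST fusions, captured on glutathione beads and barcoded with DNA. With a tag-only sample included, the pool was incubated with 200 nmole of a random double-stranded 16-mer DNA library in Tris/NaCl/DTT/glycerol buffer at room temperature for 30 min, then crosslinked with 0.1% formaldehyde after washing, ligated by proximity, amplified and sequenced. For binding signal, each hexamer's read frequency for a factor is divided by its frequency for the tag-only sample.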

In a further assay the target is ETV5 (Homo sapiens, UniProt P41161 1-510). Conditions: protein: recombinant; tags: N-terminal GST; dsDNA, one strand shown. A digest of the protocol:
as §1

A further assay has as its target HSF1 (Homo sapiens, UniProt Q00613 1-529). Conditions: protein: recombinant; tags: N-terminal GST; chain copies: 3; dsDNA, one strand shown. The method, boiled down:
as §1

The target of the next assay is T2, SPIC (Homo sapiens, UniProt Q8N5J4 1-248).
T2 sequence: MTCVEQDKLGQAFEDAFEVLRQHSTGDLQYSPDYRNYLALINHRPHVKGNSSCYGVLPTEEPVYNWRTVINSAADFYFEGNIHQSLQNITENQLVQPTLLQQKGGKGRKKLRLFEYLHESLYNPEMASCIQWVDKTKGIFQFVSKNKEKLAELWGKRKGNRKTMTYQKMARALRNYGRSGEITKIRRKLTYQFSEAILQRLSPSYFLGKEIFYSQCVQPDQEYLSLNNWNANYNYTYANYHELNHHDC
Conditions: protein: recombinant; tags: N-terminal GST; dsDNA, one strand shown. The method, boiled down: as §1

In another assay the target is ELF4 (Homo sapiens, UniProt Q99607 1-663). As to conditions: protein: recombinant; tags: N-terminal GST; dsDNA, one strand shown. The method, boiled down:
as §1

Another assay deals with T3, ELK4 (Homo sapiens, UniProt P28324-2 1-405).
T3 sequence: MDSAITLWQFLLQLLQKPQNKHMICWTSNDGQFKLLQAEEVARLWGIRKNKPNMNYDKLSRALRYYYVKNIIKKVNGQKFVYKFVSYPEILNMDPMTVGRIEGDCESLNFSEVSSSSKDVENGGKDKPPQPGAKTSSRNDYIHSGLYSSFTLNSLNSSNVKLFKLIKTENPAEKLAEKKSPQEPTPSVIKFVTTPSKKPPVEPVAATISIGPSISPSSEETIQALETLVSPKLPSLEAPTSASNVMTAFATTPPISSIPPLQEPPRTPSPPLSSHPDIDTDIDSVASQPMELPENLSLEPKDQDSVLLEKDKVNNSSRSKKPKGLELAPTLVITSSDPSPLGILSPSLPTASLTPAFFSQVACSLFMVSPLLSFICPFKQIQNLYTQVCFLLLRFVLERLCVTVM
Conditions: protein: recombinant; tags: N-terminal GST; dsDNA, one strand shown. The method, boiled down:
as §1

The target of the next assay is T4, ETV2 (Homo sapiens, UniProt O00321 1-342).
T4 sequence: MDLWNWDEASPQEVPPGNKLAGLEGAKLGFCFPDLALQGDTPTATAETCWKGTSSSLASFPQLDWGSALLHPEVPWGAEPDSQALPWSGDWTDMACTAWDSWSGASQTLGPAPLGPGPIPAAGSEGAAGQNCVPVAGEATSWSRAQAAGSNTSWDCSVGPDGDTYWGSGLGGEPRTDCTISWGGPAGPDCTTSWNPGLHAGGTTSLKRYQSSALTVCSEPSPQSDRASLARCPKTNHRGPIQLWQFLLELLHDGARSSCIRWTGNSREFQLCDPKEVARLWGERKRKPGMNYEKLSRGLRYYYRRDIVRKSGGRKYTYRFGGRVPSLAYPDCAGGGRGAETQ
Conditions: protein: recombinant; tags: N-terminal GST; dsDNA, one strand shown. The method, boiled down: as §1

The target in another assay is T5, ELF3 (Homo sapiens, UniProt P78545 1-371).
T5 sequence: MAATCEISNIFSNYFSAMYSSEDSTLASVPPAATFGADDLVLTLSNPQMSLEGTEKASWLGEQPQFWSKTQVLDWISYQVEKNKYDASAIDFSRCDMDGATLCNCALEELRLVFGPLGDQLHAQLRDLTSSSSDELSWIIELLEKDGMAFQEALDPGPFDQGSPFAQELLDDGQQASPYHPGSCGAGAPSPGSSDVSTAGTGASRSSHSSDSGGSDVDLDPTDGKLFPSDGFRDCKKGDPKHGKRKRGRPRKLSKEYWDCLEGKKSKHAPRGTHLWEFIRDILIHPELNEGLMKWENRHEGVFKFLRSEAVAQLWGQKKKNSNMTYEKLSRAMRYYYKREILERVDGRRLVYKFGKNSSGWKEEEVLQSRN
As to conditions: protein: recombinant; tags: N-terminal GST; dsDNA, one strand shown. The method, boiled down: as §1

A further assay deals with CRX (Homo sapiens, UniProt O43186 1-299). Conditions: protein: recombinant; tags: N-terminal GST; dsDNA, one strand shown. The method, boiled down: as §1
For a further assay, the target named is ETV1 (Homo sapiens, UniProt P50549 1-477). Conditions: protein: recombinant; tags: N-terminal GST; dsDNA, one strand shown. A digest of the protocol: as §1
The target of a further assay is T6, ERF (Homo sapiens, UniProt P50548 1-548).
T6 sequence: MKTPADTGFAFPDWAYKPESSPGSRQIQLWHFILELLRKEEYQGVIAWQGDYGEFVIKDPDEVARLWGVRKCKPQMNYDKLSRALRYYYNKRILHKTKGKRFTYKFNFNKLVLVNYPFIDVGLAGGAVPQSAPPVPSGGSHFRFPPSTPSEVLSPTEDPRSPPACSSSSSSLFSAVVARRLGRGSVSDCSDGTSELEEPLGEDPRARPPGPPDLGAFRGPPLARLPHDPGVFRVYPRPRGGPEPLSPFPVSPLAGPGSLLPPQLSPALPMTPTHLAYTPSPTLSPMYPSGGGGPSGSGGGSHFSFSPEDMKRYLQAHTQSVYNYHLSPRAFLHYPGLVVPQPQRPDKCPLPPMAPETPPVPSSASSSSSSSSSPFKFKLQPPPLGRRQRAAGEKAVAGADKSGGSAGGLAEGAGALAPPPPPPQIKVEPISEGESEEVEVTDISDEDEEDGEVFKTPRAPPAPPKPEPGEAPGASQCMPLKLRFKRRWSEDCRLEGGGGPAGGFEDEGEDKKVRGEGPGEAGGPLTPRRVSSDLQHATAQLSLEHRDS
Conditions: protein: recombinant; tags: N-terminal GST; dsDNA, one strand shown. A digest of the protocol:
as §1

A further assay concerns the target T7, ETV3L (Homo sapiens, UniProt Q6ZN32 1-361).
T7 sequence: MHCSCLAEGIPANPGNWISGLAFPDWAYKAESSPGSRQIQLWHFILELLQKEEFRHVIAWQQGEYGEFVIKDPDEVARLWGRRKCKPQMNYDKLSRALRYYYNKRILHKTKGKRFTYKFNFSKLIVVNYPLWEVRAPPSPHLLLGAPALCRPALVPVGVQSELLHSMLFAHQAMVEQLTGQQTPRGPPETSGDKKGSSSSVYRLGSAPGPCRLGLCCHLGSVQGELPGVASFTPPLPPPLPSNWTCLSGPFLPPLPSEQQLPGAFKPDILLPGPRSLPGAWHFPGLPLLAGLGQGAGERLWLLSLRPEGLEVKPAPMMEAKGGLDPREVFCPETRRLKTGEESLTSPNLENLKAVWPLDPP
Conditions: protein: recombinant; tags: N-terminal GST; dsDNA, one strand shown. The method, boiled down:
as §1

Another assay addresses T8, ETS2 (Homo sapiens, UniProt P15036 1-469).
T8 sequence: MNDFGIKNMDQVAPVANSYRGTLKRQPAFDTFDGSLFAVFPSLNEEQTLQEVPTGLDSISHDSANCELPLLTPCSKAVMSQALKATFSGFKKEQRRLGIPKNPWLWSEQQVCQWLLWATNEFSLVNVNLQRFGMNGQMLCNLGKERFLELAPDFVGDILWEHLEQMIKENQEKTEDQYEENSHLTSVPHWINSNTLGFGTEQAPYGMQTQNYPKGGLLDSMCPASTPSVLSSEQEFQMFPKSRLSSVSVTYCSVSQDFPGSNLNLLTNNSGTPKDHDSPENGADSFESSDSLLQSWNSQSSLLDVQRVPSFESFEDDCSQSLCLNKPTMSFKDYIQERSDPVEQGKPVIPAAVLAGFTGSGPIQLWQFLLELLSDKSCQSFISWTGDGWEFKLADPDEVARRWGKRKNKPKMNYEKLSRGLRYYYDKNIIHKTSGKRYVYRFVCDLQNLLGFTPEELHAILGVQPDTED
Conditions: protein: recombinant; tags: N-terminal GST; dsDNA, one strand shown. A digest of the protocol:
as §1

Another assay has as its target T9, SPDEF (Homo sapiens, UniProt O95238 1-335).
T9 sequence: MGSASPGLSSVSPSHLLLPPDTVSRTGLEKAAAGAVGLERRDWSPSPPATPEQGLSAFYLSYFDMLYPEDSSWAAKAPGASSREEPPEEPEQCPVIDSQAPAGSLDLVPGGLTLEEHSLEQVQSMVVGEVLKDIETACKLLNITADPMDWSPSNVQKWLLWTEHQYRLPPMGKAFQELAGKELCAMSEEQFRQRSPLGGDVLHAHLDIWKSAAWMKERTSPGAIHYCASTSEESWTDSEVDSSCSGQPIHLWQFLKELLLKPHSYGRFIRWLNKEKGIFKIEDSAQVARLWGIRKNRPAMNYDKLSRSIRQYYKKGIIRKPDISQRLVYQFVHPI
Conditions: protein: recombinant; tags: N-terminal GST; dsDNA, one strand shown. The method, boiled down: as §1

In the next assay the target is T10, ETV7 (Homo sapiens, UniProt Q9Y603 1-341).
T10 sequence: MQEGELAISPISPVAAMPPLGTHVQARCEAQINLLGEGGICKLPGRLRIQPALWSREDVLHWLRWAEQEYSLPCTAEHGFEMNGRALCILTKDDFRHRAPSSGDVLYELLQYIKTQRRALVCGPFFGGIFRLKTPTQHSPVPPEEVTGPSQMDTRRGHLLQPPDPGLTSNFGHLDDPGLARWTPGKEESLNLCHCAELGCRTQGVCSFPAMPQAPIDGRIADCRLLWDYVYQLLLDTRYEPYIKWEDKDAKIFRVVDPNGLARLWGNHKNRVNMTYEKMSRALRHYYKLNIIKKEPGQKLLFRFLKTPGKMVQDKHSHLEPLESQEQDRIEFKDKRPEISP
As to conditions: protein: recombinant; tags: N-terminal GST; dsDNA, one strand shown. A digest of the protocol:
as §1

The target of another assay is T11, ELF5 (Homo sapiens, UniProt Q9UKW6-2 1-255).
T11 sequence: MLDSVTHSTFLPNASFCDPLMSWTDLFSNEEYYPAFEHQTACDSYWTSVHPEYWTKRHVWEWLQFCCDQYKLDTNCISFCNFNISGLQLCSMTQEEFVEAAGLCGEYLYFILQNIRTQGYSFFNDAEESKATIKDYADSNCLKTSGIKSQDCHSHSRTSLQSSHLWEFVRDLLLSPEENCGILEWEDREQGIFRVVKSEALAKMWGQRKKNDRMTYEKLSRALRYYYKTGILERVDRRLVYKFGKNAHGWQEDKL
As to conditions: protein: recombinant; tags: N-terminal GST; dsDNA, one strand shown. The method, boiled down:
as §1

In another assay the target is T12, ETV3 (Homo sapiens, UniProt P41162-2 1-143).
T12 sequence: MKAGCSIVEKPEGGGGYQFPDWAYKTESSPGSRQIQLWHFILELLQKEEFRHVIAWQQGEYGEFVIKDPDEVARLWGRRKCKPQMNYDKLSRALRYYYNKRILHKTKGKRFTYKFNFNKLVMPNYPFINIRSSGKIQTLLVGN
Conditions: protein: recombinant; tags: N-terminal GST; dsDNA, one strand shown. The method, boiled down:
as §1

The next assay deals with ETV6 (Homo sapiens, UniProt P41212 1-452). Conditions: protein: recombinant; tags: N-terminal GST; dsDNA, one strand shown. The method, boiled down: as §1
Sequence of ETV6 (P41212 whole entry): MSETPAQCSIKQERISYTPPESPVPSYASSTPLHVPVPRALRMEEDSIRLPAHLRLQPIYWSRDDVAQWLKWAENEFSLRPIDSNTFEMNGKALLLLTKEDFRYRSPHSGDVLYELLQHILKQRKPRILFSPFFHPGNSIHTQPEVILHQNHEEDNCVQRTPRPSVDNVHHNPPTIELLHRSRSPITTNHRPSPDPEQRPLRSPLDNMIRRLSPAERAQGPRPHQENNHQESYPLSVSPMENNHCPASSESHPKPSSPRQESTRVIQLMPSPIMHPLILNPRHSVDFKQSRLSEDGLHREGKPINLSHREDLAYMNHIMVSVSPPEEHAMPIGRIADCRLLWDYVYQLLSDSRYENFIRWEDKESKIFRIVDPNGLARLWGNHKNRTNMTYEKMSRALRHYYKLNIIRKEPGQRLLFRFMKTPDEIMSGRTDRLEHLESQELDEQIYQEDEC

Sequence of ETV5 (P41161 whole entry): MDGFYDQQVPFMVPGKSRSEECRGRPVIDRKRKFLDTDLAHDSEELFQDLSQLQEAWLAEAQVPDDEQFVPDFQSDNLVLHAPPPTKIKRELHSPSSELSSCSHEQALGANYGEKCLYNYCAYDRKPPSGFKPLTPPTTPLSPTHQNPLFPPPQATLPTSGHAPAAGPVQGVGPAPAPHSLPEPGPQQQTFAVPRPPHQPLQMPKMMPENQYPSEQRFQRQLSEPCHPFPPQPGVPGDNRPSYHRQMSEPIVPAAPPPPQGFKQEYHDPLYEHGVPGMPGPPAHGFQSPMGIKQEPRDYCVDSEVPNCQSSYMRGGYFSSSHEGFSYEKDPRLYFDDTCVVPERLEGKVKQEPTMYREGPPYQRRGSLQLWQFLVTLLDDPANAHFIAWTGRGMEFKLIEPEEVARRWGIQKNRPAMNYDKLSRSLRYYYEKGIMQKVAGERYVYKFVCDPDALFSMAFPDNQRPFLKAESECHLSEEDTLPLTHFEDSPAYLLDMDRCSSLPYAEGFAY
Sequence of ELF4 (Q99607 whole entry): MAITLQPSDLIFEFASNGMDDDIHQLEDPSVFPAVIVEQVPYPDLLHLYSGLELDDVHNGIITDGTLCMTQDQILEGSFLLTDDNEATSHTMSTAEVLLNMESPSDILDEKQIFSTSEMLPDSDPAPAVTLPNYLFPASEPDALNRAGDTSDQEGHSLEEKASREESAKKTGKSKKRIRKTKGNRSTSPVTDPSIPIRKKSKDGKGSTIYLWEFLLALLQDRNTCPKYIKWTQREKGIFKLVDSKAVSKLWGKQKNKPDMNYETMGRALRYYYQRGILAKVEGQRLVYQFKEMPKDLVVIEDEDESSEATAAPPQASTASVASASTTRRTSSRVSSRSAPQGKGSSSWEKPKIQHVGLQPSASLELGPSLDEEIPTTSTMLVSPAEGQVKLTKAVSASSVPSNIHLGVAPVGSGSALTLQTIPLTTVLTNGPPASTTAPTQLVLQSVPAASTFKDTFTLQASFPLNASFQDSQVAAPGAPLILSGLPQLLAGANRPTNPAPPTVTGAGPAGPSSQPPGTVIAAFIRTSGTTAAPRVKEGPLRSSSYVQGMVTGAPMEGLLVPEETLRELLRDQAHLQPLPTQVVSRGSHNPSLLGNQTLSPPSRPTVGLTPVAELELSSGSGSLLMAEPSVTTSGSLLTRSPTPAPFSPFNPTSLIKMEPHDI
Sequence of CRX (O43186 whole entry): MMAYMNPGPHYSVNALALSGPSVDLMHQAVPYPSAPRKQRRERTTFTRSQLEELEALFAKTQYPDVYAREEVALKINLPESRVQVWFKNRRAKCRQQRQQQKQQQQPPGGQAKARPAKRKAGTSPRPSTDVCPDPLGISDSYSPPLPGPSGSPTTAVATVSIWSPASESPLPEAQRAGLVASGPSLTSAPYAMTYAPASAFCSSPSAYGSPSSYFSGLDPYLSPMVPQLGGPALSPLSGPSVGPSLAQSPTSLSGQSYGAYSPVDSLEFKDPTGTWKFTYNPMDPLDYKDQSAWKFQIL
Sequence of ETV1 (P50549 whole entry): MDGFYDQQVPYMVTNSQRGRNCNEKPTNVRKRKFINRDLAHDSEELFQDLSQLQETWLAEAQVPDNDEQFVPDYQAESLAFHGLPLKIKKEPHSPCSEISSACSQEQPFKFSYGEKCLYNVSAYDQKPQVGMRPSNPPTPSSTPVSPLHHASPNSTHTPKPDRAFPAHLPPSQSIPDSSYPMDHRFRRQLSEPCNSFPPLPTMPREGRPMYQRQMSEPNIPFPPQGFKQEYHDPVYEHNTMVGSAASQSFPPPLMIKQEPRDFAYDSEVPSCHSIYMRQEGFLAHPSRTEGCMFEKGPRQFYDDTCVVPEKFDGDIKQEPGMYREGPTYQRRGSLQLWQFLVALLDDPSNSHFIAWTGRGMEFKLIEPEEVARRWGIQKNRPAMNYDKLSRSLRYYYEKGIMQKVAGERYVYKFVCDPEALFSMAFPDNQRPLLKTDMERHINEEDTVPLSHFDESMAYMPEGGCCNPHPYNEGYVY
Sequence of HSF1 (Q00613 whole entry): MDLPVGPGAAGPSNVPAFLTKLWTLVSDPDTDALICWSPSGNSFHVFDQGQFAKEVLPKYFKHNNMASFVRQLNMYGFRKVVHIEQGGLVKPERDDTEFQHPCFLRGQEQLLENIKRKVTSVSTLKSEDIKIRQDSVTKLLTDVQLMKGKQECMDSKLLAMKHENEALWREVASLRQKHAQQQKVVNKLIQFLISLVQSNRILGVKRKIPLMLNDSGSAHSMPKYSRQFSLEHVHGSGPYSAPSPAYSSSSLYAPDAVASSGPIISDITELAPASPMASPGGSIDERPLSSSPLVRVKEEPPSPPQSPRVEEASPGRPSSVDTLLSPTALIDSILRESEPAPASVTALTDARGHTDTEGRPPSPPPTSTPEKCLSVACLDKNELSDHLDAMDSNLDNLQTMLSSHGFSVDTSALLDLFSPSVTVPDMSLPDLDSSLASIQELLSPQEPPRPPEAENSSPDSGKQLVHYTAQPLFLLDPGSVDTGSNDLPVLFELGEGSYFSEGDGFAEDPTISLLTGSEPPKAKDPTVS

Consider ATTTAC, for which the binding signal with FEV was 1.3 fold enrichment (6-mer frequency, TF over GST control); with ETV5, 1.33 fold enrichment (6-mer frequency, TF over GST control); with HSF1, 1.38 fold enrichment (6-mer frequency, TF over GST control); with SPIC it was 1.2 fold enrichment (6-mer frequency, TF over GST control); with ELF4, 1.33 fold enrichment (6-mer frequency, TF over GST control); with ELK4 it was 1.23 fold enrichment (6-mer frequency, TF over GST control). The binding signal was 1.16 fold enrichment (6-mer frequency, TF over GST control) in the assay with ETV2; 1.27 fold enrichment (6-mer frequency, TF over GST control) in the assay with ELF3; 1.75 fold enrichment (6-mer frequency, TF over GST control) with CRX; 1.22 fold enrichment (6-mer frequency, TF over GST control) with ETV1; 1.27 fold enrichment (6-mer frequency, TF over GST control) in the assay with ERF; 1.18 fold enrichment (6-mer frequency, TF over GST control) with ETV3L. In addition, the binding signal was 1.28 fold enrichment (6-mer frequency, TF over GST control) in the assay with ETS2; 1.21 fold enrichment (6-mer frequency, TF over GST control) with SPDEF; 1.28 fold enrichment (6-mer frequency, TF over GST control) in the assay with ETV7; 1.25 fold enrichment (6-mer frequency, TF over GST control) with ELF5; 1.29 fold enrichment (6-mer frequency, TF over GST control) in the assay with ETV3; 1.18 fold enrichment (6-mer frequency, TF over GST control) with ETV6.

Source of the values: article PMC7862700, “An all-to-all approach to the identification of sequence-specific readers for epigenetic DNA modifications on cytosine”.
